According to PubChem BioAssay (NCATS):
Where “and” joins values, the source holds several entries; their conditions need not be identical. Equal values may be shown once. Records with an inconclusive call do not appear. Calls of active or inactive are those of the source. Calls follow the shape of the dose curve; as a rule, active = well fitted inhibition curve with a large enough effect; inconclusive = small, poorly fitted or top-dose-only effect; inactive = flat fitted curve, though single readings scatter.

Columns and labels:
[1] = test system: CRL-7250; experiment: Cytotoxic Profiling of Annotated Libraries Using Quantitative High-Throughput Screening (AID 1296008); conditions: Five cell lines viability, CellTiter-Glo ATP luminescence, 48-72 h; max response: stronger effect = lower value; as to max response: % is scaled to controls: 0 for no effect and ±100 for the full control effect
Summary of the method: (§1)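 Cells exposed to compounds for 48 or 72 hr at 37 degrees Celsius. Viability read as ATP-coupled luminescence with CellTiter-Glo after 10 min at room temperature.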

[2] = test system: HEK293; experiment: as above; conditions: Five cell lines viability, CellTiter-Glo ATP luminescence, 48-72 h; max response: stronger effect = lower value
Summary of the method: as §1

[3] = test system: HaCat; experiment: as above; conditions: Five cell lines viability, CellTiter-Glo ATP luminescence, 48-72 h; max response: stronger effect = lower value
Summary of the method: as §1

[4] = test system: KB-3-1; experiment: as above; conditions: Five cell lines viability, CellTiter-Glo ATP luminescence, 48-72 h; max response: stronger effect = lower value
Summary of the method: as §1

[5] = test system: NIH3T3; experiment: as above; conditions: Five cell lines viability, CellTiter-Glo ATP luminescence, 48-72 h; max response: stronger effect = lower value
Summary of the method: as §1

[6] = test system: SC27B; experiment: qHTS profiling for inhibitors of Plasmodium falciparum proliferation (AID 504749); also: potency is read from the fitted curve at half-maximal effect; conditions: P. falciparum in erythrocytes, SYBR Green DNA, 72 h; series mostly up to 28.7 µM
Summary of the method: (§2)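 Each compound contacts P. falciparum-infected red blood cells for 72 h at 37 C; lysis buffer (Tris, EDTA, saponin, Triton X, SYBR Green I) is added and fluorescence measured next morning; values normalized to controls.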

[7] = test system: TAB109; experiment: as above; conditions: P. falciparum in erythrocytes, SYBR Green DNA, 72 h; series mostly up to 28.7 µM
Summary of the method: as §2

[8] = test system: TAB113; experiment: as above; conditions: P. falciparum in erythrocytes, SYBR Green DNA, 72 h; series mostly up to 28.7 µM
Summary of the method: as §2

[9] = test system: TAB165; experiment: as above; conditions: P. falciparum in erythrocytes, SYBR Green DNA, 72 h; series mostly up to 28.7 µM
Summary of the method: as §2

[10] = test system: W2; experiment: as above; conditions: P. falciparum in erythrocytes, SYBR Green DNA, 72 h; series mostly up to 28.7 µM
Summary of the method: as §2
Also: nearly all actives have a fitted effect of over 60% in size.

CCN1C[C@]2(OC(=O)c3ccccc3NC(C)=O)CC[C@H](OC)[C@@]34[C@@H]2C[C@@H]([C@@H]13)[C@@]1(O)C[C@H](OC)[C@H]2C[C@@H]4[C@]1(O)[C@H]2OC
inactive: max response [1] -8.79% | max response [2] -11.1% | outcome [3] | max response [4] 6.81% | outcome [5]

CC(=O)OC1CC(O)C(C)(C)C2CC(OC(C)=O)C3(C)C(CCC4(C)C(c5ccoc5)C(=O)C5OC543)C12C (centres undefined)
inactive: max response [1] -0.447% | max response [2] -14.4% | max response [3] -11.6% | max response [4] 4.61% | outcome [5]

C[CH2][Hg][S]c1ccccc1C(=O)O
active: Potency [6] 3.98 µM | Potency [7] 2.51 µM | Potency [8] 3.16 µM | Potency [9] 2.24 µM | Potency [10] 2.13 µM

O=C(OCCN1CCCCC1)C(O)(c1ccccc1)c1ccccc1
inactive: Potency [6] | Potency [7] | Potency [8] | Potency [9] | Potency [10] | max response [4] 1.68%

CCON=O
inactive: Potency [6] | Potency [7] | Potency [8] | Potency [9] | Potency [10] | max response [4] -2.91%

O=[N+]([O-])c1cc(I)c(O)c(I)c1
inactive: Potency [6] | Potency [7] | Potency [8] | Potency [9] | Potency [10] | max response [4] -0.558%

CCC1(C)CC(=O)NC(=O)C1
inactive: Potency [6] | Potency [7] | Potency [8] | Potency [9] | Potency [10] | max response [4] 4.64%

CCCCCCCCCC(=O)O[C@H]1CC[C@H]2[C@@H]3CCC4=CC(=O)CC[C@]4(C)[C@H]3CC[C@]12C
inactive: Potency [6] | Potency [7] | Potency [8] | Potency [9] | max response [4] 0.58%

Oc1cc(Cl)c(Cl)cc1Cl
inactive: Potency [6] | Potency [7] | Potency [8] | Potency [9] | Potency [10] | max response [4] 0.226%

c1ccc2sc(SNC3CCCCC3)nc2c1
inactive: Potency [6] | Potency [7] | Potency [8] | Potency [9] | max response [4] -2.06%

Cn1sc(Cl)cc1=O
inactive: Potency [6] | Potency [7] | Potency [8] | Potency [9] | Potency [10] | max response [4] -13.7%

CCC1(c2ccccc2)C(=O)NC(=O)N(C(=O)c2ccccc2)C1=O (centres undefined)
inactive: Potency [6] | Potency [7] | Potency [8] | Potency [9] | max response [4] -9.95%

C[C@H]1CC[C@@H]2[C@@H](C)[C@H]3[C@H](C[C@H]4[C@@H]5CC=C6CC(O[C@@H]7O[C@H](CO)[C@H](O)[C@H](O[C@@H]8O[C@H](CO)[C@@H](O)[C@H](O)[C@H]8O)[C@H]7O[C@H]7O[C@@H](C)[C@H](O)[C@@H](O)[C@H]7O)CC[C@]6(C)[C@H]5CC[C@]34C)N2C1 (some centres undefined)
inactive: Potency [6] | Potency [7] | Potency [8] | Potency [9] | max response [4] 48.6%

CCCC(C)C1(CC)C(=O)NC(=O)NC1=O (centres undefined)
inactive: Potency [6] | Potency [7] | Potency [8] | Potency [9] | Potency [10] | max response [4] -12.9%

COc1ccc2c3c1O[C@H]1C(=O)CC[C@H]4[C@@H](C2)N(C)CC[C@]314
inactive: Potency [6] | Potency [7] | Potency [8] | Potency [9] | max response [4] 8.34%

[2H]C([2H])([2H])[C@H](N)Cc1ccccc1
inactive: max response [4] 2.04%

CC(Cc1ccccc1)NC=O (centres undefined)
inactive: Potency [6] | Potency [7] | Potency [8] | Potency [9] | Potency [10] | max response [4] 2%

O=[N+]([O-])c1ccccc1
inactive: Potency [6] | Potency [7] | Potency [8] | Potency [9] | Potency [10] | max response [4] 12.1%

CNC(=O)OCC[N+](C)(C)C
inactive: Potency [6] | Potency [7] | Potency [8] | Potency [9] | Potency [10] | max response [4] 5.31%

CC1CCC(C(C)C)C(OC(=O)c2ccccc2N)C1 (centres undefined)
inactive: Potency [6] | Potency [7] | Potency [8] | max response [4] 24.6%

CCC1(CC)C(=O)NC(=O)N(C)C1=O
inactive: Potency [6] | Potency [7] | Potency [8] | Potency [9] | max response [4] -2.91%

CCN(CC)C(=O)/C(Cl)=C(\C)OP(=O)(OC)OC
inactive: Potency [6] | Potency [7] | Potency [8] | Potency [9] | max response [4] -1.44%

O=S(=O)(O)c1cc(O)ccc1O
inactive: Potency [6] | Potency [7] | Potency [8] | Potency [9] | Potency [10] | max response [4] 6.29%

CC(=O)OO
inactive: Potency [6] | Potency [7] | Potency [8] | Potency [9] | Potency [10] | max response [4] 2.94%

CCCC(=O)OC(C(Cl)(Cl)Cl)P(=O)(OC)OC (centres undefined)
inactive: Potency [6] | Potency [7] | Potency [8] | Potency [9] | max response [4] -2.33%

O=c1[nH]c(=O)n(Cl)c(=O)n1Cl
inactive: Potency [6] | Potency [7] | Potency [8] | Potency [9] | Potency [10] | max response [4] 7.09%

COC1=CC=C2[C@H]3Cc4ccc(OC)c5c4[C@@]2(CCN3C)[C@H]1O5
inactive: Potency [6] | Potency [7] | Potency [8] | Potency [9] | max response [4] 16.1% and -9.66%

O=C1CCCCC1CN1CCCCC1 (centres undefined)
inactive: Potency [6] | Potency [7] | Potency [8] | Potency [9] | Potency [10] | max response [4] 4.12%

ClCC1CO1 (centres undefined)
inactive: Potency [6] | Potency [7] | Potency [8] | Potency [9] | Potency [10] | max response [4] -11%

O=P(O)(O)C(Cl)(Cl)P(=O)(O)O
inactive: Potency [6] | Potency [7] | Potency [8] | Potency [9] | Potency [10] | max response [4] -7.13%

CCCCCl
inactive: Potency [6] | Potency [7] | Potency [8] | Potency [9] | max response [4] -7.35%

O=C1CN=C(c2ccccc2)c2cc(Cl)ccc2N1CC1CC1
inactive: Potency [6] | Potency [7] | Potency [8] | Potency [9] | max response [4] 1.41%

[O]=[Cd]
inactive: Potency [6] | Potency [7] | Potency [8] | Potency [9] | Potency [10] | max response [4] -8.4%

C=CCN=C=S
inactive: Potency [6] | Potency [7] | Potency [8] | Potency [9] | max response [4] -2.35%

O=C1C=C2C=C[C@@H]3C[C@@]2(O1)[C@H]1CCCCN31
inactive: max response [4] -12.4%

FC(F)OC(F)(F)C(F)Cl (centres undefined)
inactive: Potency [6] | Potency [7] | Potency [8] | Potency [9] | Potency [10] | max response [4] -1.37%

COC(=O)[C@@H]1[C@H]2CC[C@@H](C[C@H]1OC(=O)c1ccccc1)N2C
inactive: max response [4] 0.336%

CNC1(c2ccccc2Cl)CCCCC1=O (centres undefined)
inactive: Potency [6] | Potency [7] | Potency [8] | Potency [9] | max response [4] 3.79% and -7.59%
active: Potency [10] 4.78 µM

CCC1C(C)=NN=C(c2ccc(OC)c(OC)c2)c2cc(OC)c(OC)cc21 (centres undefined)
inactive: Potency [6] | Potency [7] | Potency [8] | Potency [9] | max response [4] 11.4%

O=C1CN(O)C(c2ccccc2)=c2cc(Cl)ccc2=N1
inactive: Potency [6] | Potency [7] | Potency [8] | Potency [9] | Potency [10] | max response [4] -7.95%

C=CCC1(C(C)CCC)C(=O)N=C(S)NC1=O (centres undefined)
inactive: Potency [6] | Potency [7] | Potency [8] | Potency [9] | Potency [10] | max response [4] -6.22%

O=[N+]([O-])C(Br)(CO)CO
inactive: Potency [6] | Potency [7] | Potency [8] | Potency [9] | max response [4] 1.16%

CCC(=O)O[C@@](Cc1ccccc1)(c1ccccc1)[C@@H](C)CN(C)C
inactive: Potency [6] | Potency [7] | Potency [8] | Potency [9] | max response [4] -0.686%

CC(N)Cc1ccc(O)cc1 (centres undefined)
inactive: Potency [6] | Potency [7] | Potency [8] | Potency [9] | Potency [10] | max response [4] -5.37%
